Laboratory results reported in PubChem BioAssay (NCI).
Compounds without any hit were thinned out: in the full panel of roughly 83,000, 20% have a hit.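 Method: cells in 96-well plates; compound added at one concentration; 48 h incubation; percent growth measured; values under 10 scored active.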 Active and inactive are the calls of the source.

Assays:
Assay in all cases: NCI-60 one-dose screen, 48 h (100 = growth as untreated, 0 = no growth, -100 = all killed)
CAKI-1 renal = test system: CAKI-1 renal
A498 renal = test system: A498 renal
CCRF-CEM leukemia = test system: CCRF-CEM leukemia
HCT-15 colon = test system: HCT-15 colon
HT29 colon = test system: HT29 colon
SNB-75 CNS = test system: SNB-75 CNS
SNB-19 CNS = test system: SNB-19 CNS
U251 CNS = test system: U251 CNS
PC-3 prostate = test system: PC-3 prostate
SK-MEL-5 melanoma = test system: SK-MEL-5 melanoma
UACC-62 melanoma = test system: UACC-62 melanoma
LOX IMVI melanoma = test system: LOX IMVI melanoma
SK-MEL-28 melanoma = test system: SK-MEL-28 melanoma
SK-MEL-2 melanoma = test system: SK-MEL-2 melanoma
EKVX NSCLC = test system: EKVX NSCLC
SN12C renal = test system: SN12C renal
UO-31 renal = test system: UO-31 renal
TK-10 renal = test system: TK-10 renal
ACHN renal = test system: ACHN renal
MOLT-4 leukemia = conditions: 10 µM unless noted

Measured: growth

CC/C(=C(\c1ccc(O)cc1)c1ccc(OCCN(C)C(=O)CCOCCNC(=O)c2ccc3c(c2)CN([C@@H]2CCC(=O)NC2=O)C3=O)cc1)c1ccccc1
inactive: CAKI-1 renal; 1 µM 101% | CAKI-1 renal; 10 µM 94.5% | A498 renal; 1 µM 93.3% | A498 renal; 10 µM 89.6% | CCRF-CEM leukemia; 1 µM 24.5% | CCRF-CEM leukemia; 10 µM 26.1%

CC(C)CN1C(=O)/C(=C\C(=O)c2cc3ccccc3oc2=O)c2ccccc21
inactive: HCT-15 colon; 10 µM unless noted 45.3% | HT29 colon; 10 µM unless noted 114% | SNB-75 CNS; 10 µM unless noted 82.6% | SNB-19 CNS; 10 µM unless noted 100% | U251 CNS; 10 µM unless noted 106% | PC-3 prostate; 10 µM unless noted 96.6% | SK-MEL-5 melanoma; 10 µM unless noted 97% | UACC-62 melanoma; 10 µM unless noted 83.2% | LOX IMVI melanoma; 10 µM unless noted 85.7% | SK-MEL-28 melanoma; 10 µM unless noted 90.1% | SK-MEL-2 melanoma; 10 µM unless noted 101% | EKVX NSCLC; 10 µM unless noted 94.7% | SN12C renal; 10 µM unless noted 89.9% | UO-31 renal; 10 µM unless noted 52.1% | TK-10 renal; 10 µM unless noted 98.2% | ACHN renal; 10 µM unless noted 30.6% | CAKI-1 renal; 10 µM unless noted 81.2% | A498 renal; 10 µM unless noted 149% | CCRF-CEM leukemia; 10 µM unless noted 37.2% | MOLT-4 leukemia 40%

CC/C(=C(/c1ccc(O)cc1)c1ccc(OCCN(C)C(=O)CCOCCNC(=O)Cc2ccc3c(c2)CN([C@@H]2CCC(=O)NC2=O)C3=O)cc1)c1ccccc1
inactive: HCT-15 colon; 1 µM 108% | HCT-15 colon; 10 µM 100% | HT29 colon; 1 µM 103% | HT29 colon; 10 µM 91.3% | SNB-75 CNS; 1 µM 57% | SNB-75 CNS; 10 µM 27.8% | SNB-19 CNS; 1 µM 75.9% | SNB-19 CNS; 10 µM 62.1% | PC-3 prostate; 1 µM 42.7% | PC-3 prostate; 10 µM 27.4% | SK-MEL-5 melanoma; 1 µM 97% | SK-MEL-5 melanoma; 10 µM 71.5% | UACC-62 melanoma; 1 µM 96.9% | UACC-62 melanoma; 10 µM 85.5% | LOX IMVI melanoma; 1 µM 99.2% | LOX IMVI melanoma; 10 µM 93.6% | SK-MEL-28 melanoma; 1 µM 101% | SK-MEL-28 melanoma; 10 µM 80.2% | SK-MEL-2 melanoma; 1 µM 101% | SK-MEL-2 melanoma; 10 µM 74.7% | EKVX NSCLC; 1 µM 102% | EKVX NSCLC; 10 µM 97.8% | UO-31 renal; 1 µM 92% | UO-31 renal; 10 µM 86.8% | ACHN renal; 1 µM 103% | ACHN renal; 10 µM 101% | CAKI-1 renal; 1 µM 99% | CAKI-1 renal; 10 µM 94.9% | A498 renal; 1 µM 127% | A498 renal; 10 µM 97.7% | CCRF-CEM leukemia; 10 µM 22.9%
active: CCRF-CEM leukemia; 1 µM 3.79%

COc1ccc(/C=C/C(=O)c2ccc(S(=O)(=O)NCCNc3nc(N(C)C)nc(N4CCOCC4)n3)cc2)cc1
inactive: HCT-15 colon; 10 µM unless noted 59.3% | HT29 colon; 10 µM unless noted 81.1% | SNB-75 CNS; 10 µM unless noted 61.8% | SNB-19 CNS; 10 µM unless noted 81.2% | U251 CNS; 10 µM unless noted 77.4% | PC-3 prostate; 10 µM unless noted 77.4% | SK-MEL-5 melanoma; 10 µM unless noted 94.6% | UACC-62 melanoma; 10 µM unless noted 76.9% | LOX IMVI melanoma; 10 µM unless noted 79.7% | SK-MEL-28 melanoma; 10 µM unless noted 95.1% | SK-MEL-2 melanoma; 10 µM unless noted 94.9% | EKVX NSCLC; 10 µM unless noted 81.1% | SN12C renal; 10 µM unless noted 91.6% | UO-31 renal; 10 µM unless noted 74.5% | TK-10 renal; 10 µM unless noted 114% | ACHN renal; 10 µM unless noted 104% | CAKI-1 renal; 10 µM unless noted 73.2% | A498 renal; 10 µM unless noted 89.2% | CCRF-CEM leukemia; 10 µM unless noted 80% | MOLT-4 leukemia 34.7%

CC/C(=C(\c1ccc(O)cc1)c1ccc(OCCN(C)C(=O)COCCNC(=O)Cc2ccc3c(c2)CN([C@@H]2CCC(=O)NC2=O)C3=O)cc1)c1ccccc1
inactive: HCT-15 colon; 1 µM 110% | HCT-15 colon; 10 µM 99.5% | HT29 colon; 1 µM 110% | HT29 colon; 10 µM 80.1% | SNB-75 CNS; 1 µM 44.9% | SNB-19 CNS; 1 µM 64.8% | SNB-19 CNS; 10 µM 49.8% | U251 CNS; 1 µM 97.4% | U251 CNS; 10 µM 80% | PC-3 prostate; 1 µM 26.7% | PC-3 prostate; 10 µM 18.7% | SK-MEL-5 melanoma; 1 µM 83.7% | SK-MEL-5 melanoma; 10 µM 31.8% | UACC-62 melanoma; 1 µM 93.4% | UACC-62 melanoma; 10 µM 77.8% | LOX IMVI melanoma; 1 µM 101% | LOX IMVI melanoma; 10 µM 90.4% | SK-MEL-28 melanoma; 1 µM 90.4% | SK-MEL-28 melanoma; 10 µM 57% | SK-MEL-2 melanoma; 1 µM 82.5% | SK-MEL-2 melanoma; 10 µM 56.8% | EKVX NSCLC; 1 µM 103% | EKVX NSCLC; 10 µM 92.1% | SN12C renal; 1 µM 73.9% | SN12C renal; 10 µM 38.1% | UO-31 renal; 1 µM 92% | UO-31 renal; 10 µM 91.6% | TK-10 renal; 1 µM 105% | TK-10 renal; 10 µM 84.2% | ACHN renal; 1 µM 104% | ACHN renal; 10 µM 102% | CAKI-1 renal; 1 µM 99.2% | CAKI-1 renal; 10 µM 90.1%
active: SNB-75 CNS; 10 µM 4.63% | CCRF-CEM leukemia; 1 µM -2.66% | CCRF-CEM leukemia; 10 µM -7.62%

C[C@@H]1[C@H]2C[C@@H](C[C@H]1NCc1nc3ccccc3n1C1CCCCCC1)C2(C)C
active: SK-MEL-5 melanoma; 10 µM unless noted 4.99%
inactive: HCT-15 colon; 10 µM unless noted 27.3% | HT29 colon; 10 µM unless noted 51.4% | SNB-75 CNS; 10 µM unless noted 82% | SNB-19 CNS; 10 µM unless noted 59.3% | U251 CNS; 10 µM unless noted 67.2% | PC-3 prostate; 10 µM unless noted 37.1% | UACC-62 melanoma; 10 µM unless noted 47.9% | LOX IMVI melanoma; 10 µM unless noted 44% | SK-MEL-28 melanoma; 10 µM unless noted 77.5% | SK-MEL-2 melanoma; 10 µM unless noted 70.6% | EKVX NSCLC; 10 µM unless noted 68.3% | SN12C renal; 10 µM unless noted 39.8% | UO-31 renal; 10 µM unless noted 44.4% | TK-10 renal; 10 µM unless noted 90.8% | ACHN renal; 10 µM unless noted 59.5% | CAKI-1 renal; 10 µM unless noted 55.5% | A498 renal; 10 µM unless noted 88.9% | CCRF-CEM leukemia; 10 µM unless noted 58% | MOLT-4 leukemia 33.6%

O=C(COc1ccc(/C=C2/C(=O)Nc3ccc(Cl)cc32)cc1)Nc1ccc(Br)cc1
inactive: SK-MEL-2 melanoma; 10 µM unless noted 16.3%
active: HCT-15 colon; 10 µM unless noted -23% | HT29 colon; 10 µM unless noted -51.3% | SNB-75 CNS; 10 µM unless noted -57% | SNB-19 CNS; 10 µM unless noted 5.08% | U251 CNS; 10 µM unless noted -88.4% | PC-3 prostate; 10 µM unless noted -38.9% | SK-MEL-5 melanoma; 10 µM unless noted -14.8% | UACC-62 melanoma; 10 µM unless noted 0.1% | LOX IMVI melanoma; 10 µM unless noted -89.4% | SK-MEL-28 melanoma; 10 µM unless noted -26.7% | EKVX NSCLC; 10 µM unless noted -27.8% | SN12C renal; 10 µM unless noted -80.6% | UO-31 renal; 10 µM unless noted -73.7% | TK-10 renal; 10 µM unless noted -65.4% | ACHN renal; 10 µM unless noted -82.9% | CAKI-1 renal; 10 µM unless noted -73% | A498 renal; 10 µM unless noted -51% | CCRF-CEM leukemia; 10 µM unless noted -23.9% | MOLT-4 leukemia -46.5%
